Experimental data published in PubChem BioAssay (Tox21).
Records with an inconclusive call do not appear. Where a call stands in place of a potency, no number is given. Unmarked numbers belong to inactive results. Active and inactive are the calls of the source. Unless noted, calls come from the whole dose curve; as a rule, active = well fitted curve in the direction sought with a large enough effect in the repeat runs; inconclusive = weak or mixed curves; inactive = no such curve, though single readings can be large; an effect the other way counts as inactive or inconclusive.

Legend:
[1] = qHTS assay to identify aromatase inhibitors - cell viability counter screen (AID 743084);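 note: cells stimulated with testosterone during compound exposure; nearly all actives have a fitted effect of over 55% in size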
[2] = molecular target: Aryl hydrocarbon receptor (Homo sapiens) (UniProt P35869); test: qHTS assay to identify small molecule that activate the aryl hydrocarbon receptor (AhR) signaling pathway (AID 743085); note: nearly all actives have a fitted effect of over 15% in size; note: potency is the fitted concentration of half-maximal effect;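 for activation: HG2L7.5c1 human HepG2 liver cells with stably integrated DRE-driven firefly reporter; series mostly up to about 70 µM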
Sequence of Aryl hydrocarbon receptor (Homo sapiens) (P35869 whole entry, looked up): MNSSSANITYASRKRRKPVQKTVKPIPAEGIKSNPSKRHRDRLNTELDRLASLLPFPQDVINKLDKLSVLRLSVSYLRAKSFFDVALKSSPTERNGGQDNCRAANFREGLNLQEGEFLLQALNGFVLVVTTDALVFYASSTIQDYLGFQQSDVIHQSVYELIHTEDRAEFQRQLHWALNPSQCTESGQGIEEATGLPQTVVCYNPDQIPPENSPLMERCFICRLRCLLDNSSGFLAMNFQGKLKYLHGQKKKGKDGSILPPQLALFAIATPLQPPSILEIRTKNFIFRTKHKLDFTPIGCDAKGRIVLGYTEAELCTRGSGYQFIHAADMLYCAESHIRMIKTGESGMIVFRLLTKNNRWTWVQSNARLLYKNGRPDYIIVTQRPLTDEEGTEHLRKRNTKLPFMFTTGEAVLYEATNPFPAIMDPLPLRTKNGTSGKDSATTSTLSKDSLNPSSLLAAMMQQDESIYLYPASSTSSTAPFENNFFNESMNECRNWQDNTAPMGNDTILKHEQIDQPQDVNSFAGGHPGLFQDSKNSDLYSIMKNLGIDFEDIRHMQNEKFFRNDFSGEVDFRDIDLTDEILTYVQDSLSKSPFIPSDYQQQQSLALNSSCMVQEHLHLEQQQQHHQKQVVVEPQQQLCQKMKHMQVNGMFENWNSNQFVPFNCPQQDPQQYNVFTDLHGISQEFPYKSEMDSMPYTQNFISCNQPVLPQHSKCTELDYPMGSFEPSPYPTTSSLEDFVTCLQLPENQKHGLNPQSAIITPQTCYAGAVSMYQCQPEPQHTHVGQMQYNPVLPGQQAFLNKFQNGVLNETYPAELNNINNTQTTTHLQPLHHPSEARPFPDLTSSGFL
Outline: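 Cell line HG2L7.5c1 (human hepatoma, 20× DRE-luc). Plated, 5 h 37C, compound/DMSO added, 24 h 37C. CellTiter-Fluor 30 min 37C → fluorescence; then ONE-Glo 30 min RT → luminescence.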

[3] = qHTS assay to identify small molecule that activate the aryl hydrocarbon receptor (AhR) signaling pathway - cell viability counter screen (AID 743086);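 note: HepG2 liver cells carrying the AhR DRE luciferase reporter; series mostly up to about 70 µM; nearly all actives have a fitted effect of over 45% in size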
Outline: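 HepG2-AhR-luc (HG2L7.5c1) cells, 4000/well, treated 24 h at 37 C with compound; viability measured as CellTiter-Fluor fluorescence after 30 min in the same wells as the luciferase read.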

[4] = molecular target: Peroxisome proliferator-activated receptor gamma (Homo sapiens) (UniProt P37231); test: qHTS assay to identify small molecule agonists of the peroxisome proliferator-activated receptor gamma (PPARg) signaling pathway (AID 743094; active = well fitted activation curve with a large enough effect in the signal ratio in the repeat runs, not every such curve was filed as active; the % refers to the signal ratio)
Sequence of Peroxisome proliferator-activated receptor gamma (Homo sapiens) (P37231 whole entry, looked up): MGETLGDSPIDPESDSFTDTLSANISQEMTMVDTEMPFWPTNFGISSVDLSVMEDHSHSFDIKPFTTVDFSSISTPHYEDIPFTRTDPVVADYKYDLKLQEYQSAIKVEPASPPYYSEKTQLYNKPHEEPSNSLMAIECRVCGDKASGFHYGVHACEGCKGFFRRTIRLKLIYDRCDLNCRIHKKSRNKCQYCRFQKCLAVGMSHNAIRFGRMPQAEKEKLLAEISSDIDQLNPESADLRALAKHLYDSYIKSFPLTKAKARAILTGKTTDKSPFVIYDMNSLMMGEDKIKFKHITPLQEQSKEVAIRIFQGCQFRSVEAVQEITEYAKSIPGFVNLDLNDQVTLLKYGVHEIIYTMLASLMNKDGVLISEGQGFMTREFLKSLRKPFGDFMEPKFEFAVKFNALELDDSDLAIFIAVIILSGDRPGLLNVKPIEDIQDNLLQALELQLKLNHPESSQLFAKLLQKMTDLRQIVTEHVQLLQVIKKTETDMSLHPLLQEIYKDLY
Outline: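 Cells from the PPARg UAS-bla HEK293H line are plated and incubated 5 h at 37C. Compounds in DMSO are pinned in and left 17 h at 37C. LiveBLAzer B/G substrate is then added for 1 h at room temperature before fluorescence is measured.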

[5] = molecular target: Peroxisome proliferator-activated receptor gamma (Homo sapiens) (UniProt P37231); test: qHTS assay to identify small molecule antagonists of the peroxisome proliferator-activated receptor gamma (PPARg) signaling pathway (AID 743191; calls by dose curve; note: series mostly up to about 63 µM; nearly all actives have a fitted effect of over 30% in size)
Outline: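 GeneBLAzer PPARg UAS-bla HEK293H cells, 5 h post-plating, exposed to compounds 17 h at 37C. LiveBLAzer B/G FRET substrate added for 1 h at room temperature; beta-lactamase reporter read by fluorescence intensity.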

[6] = qHTS assay to identify small molecule antagonists of the peroxisome proliferator-activated receptor gamma (PPARg) signaling pathway - cell viability counter screen (AID 743194); note: nearly all actives have a fitted effect of over 55% in size
Outline: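 Cytotoxicity counter screen in PPARg-bla HEK293H cells, same wells as reporter assay. Compounds plus 50 nM rosiglitazone (final) for 17 h at 37 C, then viability read by CellTiter-Glo luminescence.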

[7] = qHTS assay for small molecule agonists of the antioxidant response element (ARE) signaling pathway (AID 743202; active = well fitted activation curve with a large enough effect in the signal ratio in the repeat runs, not every such curve was filed as active; the % refers to the signal ratio; note: potency is the fitted concentration of half-maximal effect)
Outline: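 HepG2 ARE-bla cells; 16 h treatment at 37 C; FRET-based beta-lactamase fluorescence read after 2 h substrate incubation at room temperature.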

[8] = qHTS assay for small molecule agonists of the antioxidant response element (ARE) signaling pathway - cell viability counter screen (AID 743203; calls by dose curve; note: nearly all actives have a fitted effect of over 55% in size)
Outline: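 Cytotoxicity was tested in parallel with the ARE reporter screen. ARE-bla HepG2 cells were exposed to compounds for 16 hrs, and viability was taken from CellTiter-Glo luminescence.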

[9] = qHTS assay for small molecule activators of the heat shock response signaling pathway - cell viability counter screen (AID 743209); note: nearly all actives have a fitted effect of over 50% in size
Outline: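 Cytotoxicity counter screen run in parallel with the HSE beta-lactamase reporter, using the same wells. HeLa HSE-bla cells received compound for 5 h at 37 C; ATP-based CellTiter-Glo luminescence was measured after 30 min at room temperature.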

[10] = qHTS assay for small molecule activators of the heat shock response signaling pathway (AID 743210; active = well fitted activation curve with a large enough effect in the signal ratio in the repeat runs, with a control signal flat, not every such curve was filed as active; the % refers to the signal ratio;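 note: HeLa cells with beta-lactamase reporter driven by heat shock elements; series mostly up to about 63 µM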)
Outline: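 Following overnight attachment, HSE-bla HeLa cells received test compounds for 5 h at 37 C; beta-lactamase activity was then detected via FRET substrate fluorescence.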

[11] = qHTS assay to identify small molecule agonists of the peroxisome proliferator-activated receptor delta (PPARd) signaling pathway - cell viability counter screen (AID 743211); note: nearly all actives have a fitted effect of over 55% in size
Outline: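 HEK293H PPARd-bla, 3000 cells/well; 5 h preincubation 37C/5% CO2; cpd in DMSO, 17 h 37C; B/G FRET substrate 2 h RT; CellTiter-Glo 30 min RT, luminescence.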

[12] = molecular target: Peroxisome proliferator-activated receptor delta (Homo sapiens) (UniProt Q03181); test: qHTS assay to identify small molecule agonists of the peroxisome proliferator-activated receptor delta (PPARd) signaling pathway (AID 743212; calls by dose curve)
Sequence of Peroxisome proliferator-activated receptor delta (Homo sapiens) (Q03181 whole entry, looked up): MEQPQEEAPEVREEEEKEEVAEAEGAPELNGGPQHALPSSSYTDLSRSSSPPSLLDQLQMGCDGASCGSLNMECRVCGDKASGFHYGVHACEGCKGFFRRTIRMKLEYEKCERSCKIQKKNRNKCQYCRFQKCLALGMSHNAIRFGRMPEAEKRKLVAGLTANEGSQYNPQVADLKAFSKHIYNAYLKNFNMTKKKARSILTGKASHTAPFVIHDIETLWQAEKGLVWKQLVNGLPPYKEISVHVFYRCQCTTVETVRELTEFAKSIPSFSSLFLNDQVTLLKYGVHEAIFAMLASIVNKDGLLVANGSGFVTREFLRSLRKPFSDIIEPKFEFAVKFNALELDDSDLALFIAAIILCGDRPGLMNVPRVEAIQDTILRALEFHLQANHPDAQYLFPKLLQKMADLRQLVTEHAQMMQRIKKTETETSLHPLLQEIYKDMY
Outline: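 Tox21 library screened in GeneBLAzer PPARd UAS-bla HEK293H cells. After compound treatment at 37 C, a FRET-based beta-lactamase substrate was applied for 2 h and fluorescence recorded.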

[13] = qHTS assay to identify small molecule antagonists of the peroxisome proliferator-activated receptor delta (PPARd) signaling pathway - cell viability counter screen (AID 743213); note: nearly all actives have a fitted effect of over 50% in size
Outline: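 Same-well viability: cells pre-incubated 5 h, dosed with compound plus 300 nM L165041, kept 17 h at 37 C, FRET substrate 2 h RT, then CellTiter-Glo 30 min RT and luminescence.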

[14] = molecular target: Peroxisome proliferator-activated receptor delta (Homo sapiens) (UniProt Q03181); test: qHTS assay to identify small molecule antagonists of the peroxisome proliferator-activated receptor delta (PPARd) signaling pathway (AID 743215; active = well fitted inhibition curve with a large enough effect in the signal ratio in the repeat runs, not every such curve was filed as active; the % refers to the signal ratio;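 note: cells stimulated with agonist L165041 at 300 nM final during compound exposure; series mostly up to about 62 µM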)
Outline: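 Cells: HEK293H with a UAS-driven beta-lactamase reporter responsive to PPARd. Compounds were co-added with L165041 (300 nM, final) and incubated 17 h at 37 C before a 2 h room-temperature FRET substrate step and fluorescence reading.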

[15] = qHTS assay to identify small molecule agonists of the farnesoid-X-receptor (FXR) signaling pathway - cell viability counter screen (AID 743218); note: nearly all actives have a fitted effect of over 45% in size
Outline: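 Cells were seeded, left 5 h at 37 C and 5% CO2, then dosed with compound in DMSO for 16 h. After the beta-lactamase FRET read, CellTiter-Glo was added and luminescence measured 30 min later.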

[16] = qHTS assay to identify small molecule antagonists of the farnesoid-X-receptor (FXR) signaling pathway - cell viability counter screen (AID 743221; active = well fitted cell-killing curve with a large enough effect in the repeat runs, not every such curve was filed as active; note: nearly all actives have a fitted effect of over 50% in size)
Outline: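 Luminescence from CellTiter-Glo measures cytotoxicity in GeneBLAzer FXR-UAS-bla HEK 293T cells. Cells were exposed to compounds with 50 uM chenodeoxycholic acid (final) for 16 h at 37 C, in wells also used for the reporter readout.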

[17] = molecular target: Vitamin D3 receptor (Homo sapiens) (UniProt P11473); test: qHTS assay to identify small molecule agonists of the vitamin D receptor (VDR) signaling pathway (AID 743222; calls by dose curve)
Sequence of Vitamin D3 receptor (Homo sapiens) (P11473 whole entry, looked up): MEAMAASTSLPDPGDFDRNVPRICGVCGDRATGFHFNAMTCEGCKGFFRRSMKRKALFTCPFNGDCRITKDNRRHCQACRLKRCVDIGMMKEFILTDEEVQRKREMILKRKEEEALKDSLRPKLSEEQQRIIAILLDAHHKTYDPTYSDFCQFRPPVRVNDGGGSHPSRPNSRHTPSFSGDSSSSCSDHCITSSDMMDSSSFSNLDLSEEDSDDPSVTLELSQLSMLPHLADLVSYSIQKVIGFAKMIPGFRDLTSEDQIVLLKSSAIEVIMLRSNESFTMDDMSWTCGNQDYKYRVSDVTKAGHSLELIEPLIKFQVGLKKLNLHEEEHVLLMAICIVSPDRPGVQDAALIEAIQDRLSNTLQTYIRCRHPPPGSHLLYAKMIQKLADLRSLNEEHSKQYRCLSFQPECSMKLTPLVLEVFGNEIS
Outline: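 Cells carrying a VDR-driven beta-lactamase reporter are seeded at 2,000 per well and rested 4 h. Compounds in DMSO are added for 16 h at 37C, and FRET substrate fluorescence is measured after 2 h at room temperature.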

[18] = molecular target: Vitamin D3 receptor (Homo sapiens) (UniProt P11473); test: qHTS assay to identify small molecule antagonists of the vitamin D receptor (VDR) signaling pathway (AID 743223; active = well fitted inhibition curve with a large enough effect in the signal ratio in the repeat runs, not every such curve was filed as active; the % refers to the signal ratio)
Outline: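 Antagonist mode uses 1alpha,25-dihydroxyvitamin D3 at 3 nM final as stimulus. VDR-bla cells receive compounds in DMSO, incubate 16 h at 37C, then a beta-lactamase FRET substrate for 2 h at room temperature before fluorescence measurement.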

[19] = molecular target: Bile acid receptor (Homo sapiens) (UniProt Q96RI1); test: qHTS assay to identify small molecule agonists of the farnesoid-X-receptor (FXR) signaling pathway (AID 743220; active = well fitted activation curve with a large enough effect in the signal ratio in the repeat runs, not every such curve was filed as active; the % refers to the signal ratio)
Sequence of Bile acid receptor (Homo sapiens) (Q96RI1 whole entry, looked up): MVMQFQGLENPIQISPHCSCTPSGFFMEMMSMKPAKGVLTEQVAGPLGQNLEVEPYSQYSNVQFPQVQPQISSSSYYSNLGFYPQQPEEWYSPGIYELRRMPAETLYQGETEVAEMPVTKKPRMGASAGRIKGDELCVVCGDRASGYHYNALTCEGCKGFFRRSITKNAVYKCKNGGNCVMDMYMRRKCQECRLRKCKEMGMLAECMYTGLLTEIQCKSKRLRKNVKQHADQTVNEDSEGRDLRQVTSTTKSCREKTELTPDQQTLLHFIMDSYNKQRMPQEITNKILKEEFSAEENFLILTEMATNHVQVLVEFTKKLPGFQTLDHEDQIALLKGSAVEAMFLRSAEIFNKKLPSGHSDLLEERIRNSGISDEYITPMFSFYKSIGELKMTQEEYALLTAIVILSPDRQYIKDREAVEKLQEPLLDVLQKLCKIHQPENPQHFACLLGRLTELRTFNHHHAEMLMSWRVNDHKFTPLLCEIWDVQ
Outline: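 FXR-UAS-bla HEK 293T cells carrying a UAS-driven beta-lactamase reporter were plated for 5 h at 37C/5% CO2, then exposed to DMSO-dissolved Tox21 10K compounds for 16 h at 37C. A LiveBLAzer B/G FRET substrate was loaded for 2 h at room temperature before fluorescence reading.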

[20] = molecular target: Bile acid receptor (Homo sapiens) (UniProt Q96RI1); test: qHTS assay to identify small molecule antagonists of the farnesoid-X-receptor (FXR) signaling pathway (AID 743217; active = well fitted inhibition curve with a large enough effect in the signal ratio in the repeat runs, not every such curve was filed as active; the % refers to the signal ratio)
Outline: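 Cells carrying a UAS-driven beta-lactamase reporter (GeneBLAzer FXR-UAS-bla HEK 293T) were plated and rested 5 h at 37 °C. Compounds in DMSO were added alongside chenodeoxycholic acid agonist at 50 uM final and left 16 h at 37 °C before FRET substrate readout.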

Row | SMILES | Potency [1] | Potency [2] | Potency [3] | Potency [4] | Potency [5] | outcome [6] | Potency [7] | outcome [8] | outcome [9] | outcome [10] | outcome [11] | outcome [12] | outcome [13] | outcome [14] | outcome [15] | outcome [16] | outcome [17] | outcome [18] | outcome [19] | outcome [20]
1 | CCOc1ccccc1OCC | inactive | inactive | inactive | inactive | inactive | inactive | inactive | inactive | inactive | inactive | inactive | inactive | inactive | inactive | inactive | inactive | inactive | inactive | – | –
2 | CCCCc1ccc2c(n1)[C@@H](c1ccc(OC)cc1C[C@H](C)C(=O)O)[C@H](C(=O)O)[C@H]2c1ccc2c(c1)OCO2 | inactive | inactive | inactive | inactive | inactive | inactive | inactive | inactive | inactive | inactive | inactive | – | inactive | – | inactive | inactive | inactive | inactive | inactive | –
3 | O=C(O)CC(C(=O)O)S(=O)(=O)O (stereo not drawn) | inactive | inactive | inactive | inactive | inactive | inactive | inactive | – | – | – | inactive | inactive | – | – | inactive | inactive | inactive | – | – | –
4 | CC(C)(C)C(=O)Oc1ccc(S(=O)(=O)Nc2ccccc2C(=O)NCC(=O)O)cc1 | inactive | 11.9 µM (active) | inactive | inactive | inactive | inactive | inactive | inactive | – | – | inactive | inactive | – | inactive | – | inactive | inactive | inactive | inactive | inactive
5 | CC(=O)c1ccccc1[N+](=O)[O-] | inactive | inactive | inactive | inactive | inactive | inactive | inactive | – | inactive | inactive | inactive | inactive | inactive | inactive | inactive | inactive | inactive | inactive | – | –
6 | COc1ccc2cc1Oc1cc3c(cc1OC)CC[N+](C)(C)[C@H]3Cc1ccc(cc1)Oc1c(OC)c(OC)cc3c1[C@@H](C2)[N+](C)(C)CC3 | inactive | inactive | inactive | inactive | inactive | – | inactive | inactive | inactive | inactive | inactive | inactive | inactive | inactive | inactive | inactive | inactive | inactive | – | –
7 | O=S(=O)(O)c1cccc(S(=O)(=O)O)c1 | inactive | inactive | inactive | inactive | inactive | inactive | – | inactive | – | – | inactive | inactive | – | – | inactive | inactive | – | inactive | – | –
8 | COc1ccnc(CS(=O)c2nc3cc(OC(F)F)ccc3[nH]2)c1OC (stereo not drawn) | inactive | 3.35 µM (active) | inactive | inactive | – | – | 27.5 µM (active) | inactive | inactive | inactive | inactive | inactive | inactive | inactive | inactive | inactive | – | – | – | –
9 | CNCCO | inactive | inactive | inactive | inactive | inactive | – | – | inactive | inactive | inactive | inactive | inactive | inactive | inactive | – | inactive | – | – | inactive | –
10 | C[C@@H]1C[C@H]2[C@@H]3C[C@H](F)C4=CC(=O)C(Cl)=C[C@]4(C)[C@@]3(F)[C@@H](O)C[C@]2(C)[C@@]1(O)C(=O)CO | inactive | inactive | inactive | inactive | – | inactive | inactive | – | inactive | – | inactive | inactive | inactive | – | inactive | inactive | – | – | inactive | inactive
11 | CC(C)CCCO | inactive | inactive | inactive | inactive | – | – | inactive | – | inactive | inactive | inactive | inactive | – | inactive | inactive | inactive | inactive | inactive | inactive | inactive
12 | CCCCCC(=O)OCCc1ccccc1 | inactive | inactive | inactive | inactive | inactive | inactive | – | inactive | – | inactive | inactive | – | – | – | inactive | inactive | inactive | inactive | – | –
13 | NC(=O)Cc1cccc2ccccc12 | inactive | inactive | inactive | inactive | inactive | – | – | inactive | – | inactive | inactive | inactive | inactive | inactive | inactive | – | – | – | inactive | inactive
14 | C=CCOCC(O)CO (stereo not drawn) | inactive | inactive | inactive | inactive | inactive | – | inactive | inactive | inactive | inactive | inactive | – | inactive | – | inactive | – | inactive | – | – | –
15 | O=S(=O)(O)c1cc(O)c(O)c(S(=O)(=O)O)c1 | inactive | inactive | inactive | inactive | inactive | inactive | – | inactive | inactive | inactive | inactive | inactive | inactive | – | inactive | inactive | inactive | – | inactive | inactive
16 | CC/C=C\CCOC(C)OCC (stereo not drawn) | inactive | inactive | inactive | inactive | inactive | – | – | – | inactive | inactive | inactive | inactive | inactive | inactive | inactive | – | – | inactive | – | –
17 | O=CN(CCO)CCO | inactive | inactive | inactive | inactive | inactive | inactive | – | inactive | inactive | inactive | inactive | inactive | – | inactive | inactive | inactive | inactive | inactive | – | –
